From PubChem BioAssay
Most compounds without a hit are left out; they make up all but 2.8% or so of the library.
GALC G270D up – A Novel Cell-Based Assay to Identify Small Molecules for B -Galactocerebrosidase; Potency, µM (highest dose often 57.5 µM), hits mostly activators; 145M-Twi-hGALC-G270D cells (Twitcher mouse brain line with human GALC G270D), HMU-beta-Gal fluorescence, 48 h; 0.1% of 45,000 active; note: nearly all actives have a fitted effect of over 65% in size
Target sequence (P54803 whole entry G286D): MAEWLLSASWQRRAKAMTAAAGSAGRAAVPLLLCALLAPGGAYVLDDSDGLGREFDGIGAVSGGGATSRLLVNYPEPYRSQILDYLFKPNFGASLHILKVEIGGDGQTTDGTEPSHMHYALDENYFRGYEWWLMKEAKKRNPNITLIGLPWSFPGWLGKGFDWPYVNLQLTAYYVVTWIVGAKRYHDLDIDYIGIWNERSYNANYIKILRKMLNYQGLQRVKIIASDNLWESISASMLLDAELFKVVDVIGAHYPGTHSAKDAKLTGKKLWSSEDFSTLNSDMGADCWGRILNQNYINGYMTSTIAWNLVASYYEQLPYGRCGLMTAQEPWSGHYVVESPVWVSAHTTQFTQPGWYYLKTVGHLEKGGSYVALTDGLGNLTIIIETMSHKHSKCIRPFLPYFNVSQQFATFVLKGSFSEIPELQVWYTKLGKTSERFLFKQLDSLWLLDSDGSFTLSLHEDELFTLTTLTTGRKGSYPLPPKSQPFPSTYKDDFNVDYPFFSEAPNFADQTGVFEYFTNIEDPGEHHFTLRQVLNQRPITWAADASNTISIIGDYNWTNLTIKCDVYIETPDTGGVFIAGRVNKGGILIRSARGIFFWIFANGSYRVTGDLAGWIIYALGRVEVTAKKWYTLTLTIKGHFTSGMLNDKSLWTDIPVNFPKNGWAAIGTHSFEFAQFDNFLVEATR
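Brain-derived Twitcher mouse 145M-Twi cells stably expressing human GALC-G270D or wild-type GALC, treated live, then residual GALC activity read by fluorescence of HMU-b-Gal substrate (0.1 mM final) in citrate-phosphate buffer pH 5.2 with sodium taurocholate. Signal increase indicates enhancement.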
S16 viability – Cell viability qHTS assay in S16 Pmp22-F2sN cells. S16 Pmp22-F2sN Schwann cells viability, CellTiter-Glo, 24 h. Potency, µM (titrated, usually from 57.5 µM), most hits filed as cytotoxic. 0.48% of 43,000 active. AID 1508642, 2021; note: nearly all actives have a fitted effect of over 65% in size
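Viability was measured by CellTiter-Glo luminescence (15 min, room temperature). This followed 24 h at 37 °C of compound exposure (23 nL pin transfer) in S16 Pmp22-F2sN Schwann cells, 500-1,000 per well.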
PMP22 txn – Cell-based coincidence reporter assay to measure PMP22 gene transcription in S16 Pmp22-F2sN cells - Primary screen. AID 1508649, 2021. Potency, µM (highest dose often 57.5 µM), actives largely listed as inhibitors. 2% of 43,000 active. S16 Pmp22-F2sN Schwann cells (luciferase reporters placed in the Pmp22 gene), FLuc/NLuc coincidence luminescence, 24 h; active = clear falling dose curves in both reporters; inconclusive = both reporters move, but less clearly or upward; inactive = either reporter flat; the % is the NLuc reporter signal
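Luminescent read-out of sequential FLuc and NLuc signals from a reporter embedded in the Pmp22 3' UTR of S16 Schwann cells, taken after 24 h compound exposure at 37C; compounds reducing both signals score as inhibitors of expression.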
pS6 MEF inh – Acumen qHTS Assay for Inhibitors of the mTORC1 Signaling Pathway in MEF (Tsc2-/-, p53-/-) Cells: Sytravon. Tsc2-/- p53-/- MEF, phospho-rpS6 immunofluorescence/PI, 24 h. Potency, µM (top dose mostly 38.3 µM), usual class: inhibitors. 0.78% of 44,000 active. AID 493208, 2011; note: nearly all actives have a fitted effect of over 50% in size
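Tsc2-/-, p53-/- MEFs (empty-vector stable line) in DMEM + 10% FBS were treated with compounds 24 h at 37 degree Celsius, fixed, and immunostained for phospho-rpS6 (Alexa-488) with propidium iodide counterstain. Laser-scanning cytometry gave % positive cells, normalized against 7.5 nM rapamycin and DMSO.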
Hits are given with their value; - = inactive; ? = inconclusive; . = no result shown. Unless noted, calls come from the whole dose curve; as a rule, active = well fitted curve in the direction sought with a large enough effect; inconclusive = small, poorly fitted or top-dose-only effect, or another doubt; inactive = no such curve, though single readings can be large; an effect the other way counts as inactive or inconclusive.

SMILES	GALC G270D up	S16 viability	PMP22 txn	pS6 MEF inh
COc1ccc2c(c1)CC(C(=O)NCCCN1CCN(c3cccc(Cl)c3)CC1)CO2 (stereo not given)	-	-	-	-
Cc1ccc(OCC(=O)NCC2(N3CCN(C)CC3)CCCCC2)cc1C	-	-	?	?
COC(=O)c1c(SC)nc2ccccc2c1OCc1cccc(C)c1	-	-	?	-
Cc1cc(-c2ccc(S(=O)(=O)Nc3cccc(C)c3C)s2)on1	-	?	10µM	?
CC(=O)c1cccc(NC(=O)c2oc(=O)c3ccccc3c2-c2ccccc2)c1	-	-	?	-
O=C(Nc1ccc(F)cc1F)c1cc2c(=O)n3ccccc3nc2s1	22.4µM	-	-	-
O=C(C1CCN(c2ncnc3c2nc2n3CCCCC2)CC1)N1CCN(c2ccc(F)cc2)CC1	-	?	?	-
CCc1ccccc1Nc1nn2c(=O)c3ccc(C(=O)Nc4ccc(OC)cc4)cc3nc2s1	-	-	?	-
Cc1ccccc1NS(=O)(=O)c1ccc2c(c1)NC(=O)CCS2	-	-	-	-
O=C(NCCc1nc2ccccc2n1Cc1ccc(Cl)cc1Cl)c1ccco1	-	-	?	21µM
CCOc1ccc(-c2cn3c(n2)sc2cc(C(=O)NCCCN(CC)CC)ccc23)cc1	-	10µM	4.47µM	-
CCOc1cc(-c2nnc(SCC(=O)NCc3ccc(C)cc3)nc2-c2ccc(OC)c(OCC)c2)ccc1OC	-	-	-	-
CC1CCCN(CCCNC(=O)c2ccc3c(c2)N(Cc2ccc(Cl)cc2)C(=O)c2ccccc2S3(=O)=O)C1 (stereo not given)	-	?	?	13µM
Cc1ccccc1CC1C(=O)Nc2ccc(Br)cc21 (stereo not given)	-	?	-	-
CCCCNC(=O)c1ccc(-c2nc(CS(=O)(=O)c3ccc(C)cc3)c(C)o2)cc1	-	-	?	-
Cc1nc2c(-c3ccccc3)c(C)[nH]n2c(=O)c1Cc1ccc(Br)cc1	-	10µM	9.46µM	?
O=C(Nc1ccc2oc(-c3ccc4ccccc4c3)nc2c1)c1cc(Cl)ccc1Cl	-	-	-	-
CCOc1ccc(-c2cn3c(n2)sc2cc(C(=O)NCCCN4CCCCC4)ccc23)cc1	-	7.08µM	14.2µM	-
COc1cc(OC)c(NC(=O)c2c3c(nc4ccccc24)C(=O)N(C2CCCCC2)C3)cc1Cl	-	25µM	?	-
Cc1c(F)cc2c(=O)c(C(=O)O)cn3c2c1CCC3C (stereo not given)	-	.	.	.
Fc1cccc(Cl)c1CNc1n[nH]c(-c2ccco2)n1	-	-	-	-
CCSc1ncc(Cl)c(C(=O)Nc2sc3c(c2C(=O)NCCCOC)CCCC3)n1	-	-	-	-
COc1cc(CN2CCc3nc(N4CCN(c5ccccn5)CC4)ncc3C2)cc(OC)c1OC	-	11µM	8.9µM	-
COc1ccc(CNC(=O)c2ccc3nc(C(C)C)oc3c2)cc1OC	-	28µM	?	-
CCN(CC)CCCNC(=O)c1ccc2c(c1)NC(=O)C(CS(=O)(=O)Cc1cccc(Br)c1)N2 (stereo not given)	35.5µM	-	?	-
SMILES	GALC G270D up	S16 viability	PMP22 txn	pS6 MEF inh
Cc1ccc(CNC(=O)c2cccc(Nc3nc4ccccc4n4nnnc34)c2)cc1	-	8.91µM	11.3µM	-
Cc1ccc(Cl)cc1N1CCN(C(=O)c2cn(C)c3ccc(S(=O)(=O)N4CCCC4)cc3c2=O)CC1	-	?	?	-
COC(=O)c1c(-c2ccc(Cl)cc2)noc1N1CCN(c2ccc(C(C)=O)cc2)CC1	-	?	2.67µM	-
CCOc1ccc(-c2cn3c(n2)sc2cc(C(=O)NCCCN4CCCCCC4)ccc23)cc1	-	?	?	-
Cc1ccc(-c2cn3c(n2)sc2cc(C(=O)NCCCN4CCCCC4)ccc23)cc1	-	3.98µM	8.91µM	-
COc1ccc(NC(=O)CSc2nc(-c3cccs3)cc(C(F)(F)F)c2C#N)cc1	-	-	-	-
Cc1cc(O)c(C(C)C)cc1Cl	-	.	.	.
Cc1ccc(C)c(CN2C(=O)c3ccccc3Sc3ccc(C(=O)NCc4ccco4)cc32)c1	-	-	-	-
Cc1cccc(N(C)C(=O)CCS(=O)(=O)c2ccc3c(c2)n(C)c(=O)c(=O)n3C)c1	-	-	-	-
Cc1[nH]n2c(=O)cc(-c3ccc(Cl)cc3)nc2c1-c1ccccc1	-	10µM	8.53µM	?
Cc1nn2c(-c3ccccc3)cc(-c3ccccc3)nc2c1-c1ccc(Cl)cc1	-	-	-	-
CCCS(=O)(=O)c1nc(S(=O)(=O)c2ccc(C)cc2)c(N(CC)CC)s1	7.9µM	-	?	-
C=C(C)C(=O)OCC(O)CO (stereo not given)	-	.	.	.
